Rows were chosen to be rich in hits. Some 2.4% of all compounds tested hit in one or more screens of this group.
POLB inh = qHTS Assay for Inhibitors of DNA Polymerase Beta; Pol beta primer extension/strand displacement, fluorescence kinetic; Potency, µM (doses to about 114 µM), without a hit: at the top dose activity change, negative = inhibition, actives largely listed as inhibitors; hit rate 1.3% among 340,000; AID 485314, 2010; note: % is set by controls: 0 for no effect and ±100 for the full control effect
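Homogeneous kinetic assay of primer extension and strand displacement by 10 nM Pol beta, preincubated 15 min at room temperature with compound before 50 nM substrate (final) was added. Read at 0 and 10 min; four-parameter Hill fit.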
FEN1 inhibitor = qHTS Assay for the Inhibitors of Human Flap endonuclease 1 (FEN1). hit rate 0.35% among 390,000. Recombinant FEN1 flap cleavage, fluorescence, 15 min. Potency, µM (doses to about 114 µM), for inactives: at the top dose activity change, negative = inhibition, usual class: inhibitors; note: % is set by controls: 0 for no effect and ±100 for the full control effect; nearly all actives have a fitted effect of over 65% in size
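In this screen, 50 nM flap DNA substrate was added to 10 nM FEN1 pretreated with compound for 15 min at room temperature; cleavage was followed with reads at 0 and 15 min, and Hill fitting gave concentration–response parameters.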
Pol kappa inh = qHTS for Inhibitors of Polymerase Kappa; DNA polymerase kappa (Homo sapiens), Q9UBT6; purified Pol kappa, fluorescent DNA synthesis assay, 10 min; Potency, µM (highest dose often 107 µM), without a hit: at the top dose activity, negative = inhibition, hits mostly inhibitors; hit rate 0.53% among 400,000; note: % is set by controls: 0 for no effect and ±100 for the full control effect
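Kinetic fluorescence readout at 0 and 10 min followed reaction start with substrate at 50 nM final. Beforehand, enzyme (10 nM Pol kappa) stood 15 min with compound at room temperature; buffer-only wells were negative controls.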
Pol eta inh = qHTS for Inhibitors of Polymerase Eta. hit rate 1.2% among 390,000. DNA polymerase eta (Homo sapiens), Q9Y253. Potency, µM (top dose mostly 114 µM), for the others: top-dose activity change, negative = inhibition, hits mostly inhibitors. recombinant Pol eta, fluorescent DNA replication assay. AID 588591, 2011; note: % is set by controls: 0 for no effect and ±100 for the full control effect
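Pol eta at 10 nM preincubated with compounds 15 min at room temperature; reaction started with fluorescent substrate (50 nM final) and read kinetically at 0 and 10 min.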
Pol iota inh = qHTS for Inhibitors of Polymerase Iota | DNA polymerase iota (Homo sapiens), Q9UNA4 | hit rate 1% among 390,000 | Pol iota fluorescent replication assay, 10 min | Potency, µM (doses to about 115 µM), for the others: at the top dose activity, negative = inhibition, most hits filed as inhibitors
Target sequence (Q9UNA4 whole entry, looked up): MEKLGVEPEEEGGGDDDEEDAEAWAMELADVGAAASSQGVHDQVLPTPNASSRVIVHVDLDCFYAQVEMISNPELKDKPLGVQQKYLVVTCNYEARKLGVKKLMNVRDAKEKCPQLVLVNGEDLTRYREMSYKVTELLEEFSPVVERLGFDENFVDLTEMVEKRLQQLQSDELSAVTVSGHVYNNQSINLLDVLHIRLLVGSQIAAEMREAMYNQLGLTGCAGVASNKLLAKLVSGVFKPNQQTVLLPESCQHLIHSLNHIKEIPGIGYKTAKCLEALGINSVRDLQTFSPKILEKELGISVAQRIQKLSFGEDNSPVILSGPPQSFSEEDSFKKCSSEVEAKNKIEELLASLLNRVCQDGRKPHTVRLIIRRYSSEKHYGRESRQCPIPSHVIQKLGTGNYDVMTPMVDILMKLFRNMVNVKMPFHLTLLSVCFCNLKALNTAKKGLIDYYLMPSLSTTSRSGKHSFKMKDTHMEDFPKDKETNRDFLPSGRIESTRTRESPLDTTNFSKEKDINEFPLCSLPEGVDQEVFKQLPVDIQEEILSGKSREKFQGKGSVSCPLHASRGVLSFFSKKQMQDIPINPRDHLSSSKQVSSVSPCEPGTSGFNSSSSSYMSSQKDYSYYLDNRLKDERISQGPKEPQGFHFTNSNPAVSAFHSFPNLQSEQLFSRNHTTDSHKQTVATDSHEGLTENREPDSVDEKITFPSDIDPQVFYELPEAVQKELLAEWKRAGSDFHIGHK
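Pol iota at 10 nM preincubated 15 min with compounds at room temperature; reaction started with fluorescent substrate, 50 nM final. Fluorescence read kinetically at 0 and 10 min; buffer-only wells as negative control.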
WRN helicase inh = qHTS for Inhibitors of WRN Helicase; Bifunctional 3'-5' exonuclease/ATP-dependent helicase WRN (Homo sapiens), Q14191; WRN helicase unwinding, fluorescent forked duplex, kinetic; Potency, µM (series often up to 114 µM), for the others: at the highest dose activity change, negative = inhibition, most hits filed as inhibitors; hit rate 0.46% among 360,000; note: % is set by controls: 0 for no effect and ±100 for the full control effect; nearly all actives have a fitted effect of over 55% in size
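WRN at 20 nM final was preincubated with compound for 15 min at room temperature; reaction started with 100 nM forked duplex oligonucleotide carrying fluorophore and quencher plus 2 mM ATP (final). Unwinding followed kinetically by red fluorescence (ex 525/em 598 nm).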
TbPGK inh = qHTS for inhibitors of Phosphogylcerate Kinase: Hit Validation Screen | shares compounds with Pol kappa inh | Potency, µM (doses to about 57.5 µM), for inactives: top-dose activity change, negative = inhibition, actives largely listed as inhibitors | TbPGK coupled GAPDH assay, Kinase-Glo luminescence | AID 686980, 2013 | hit rate 79% among 500; note: % is set by controls: 0 for no effect and ±100 for the full control effect; nearly all actives have a fitted effect of over 65% in size
POLI cherry-pick = qHTS for Inhibitors of Polymerase Iota: Confirmatory Assay for Cherry-picked Compounds | shares compounds with Pol kappa inh | Pol iota primer extension, TAMRA/BHQ fluorescence | Potency, µM, actives largely listed as inhibitors | hit rate 77% among 1,500 | AID 720496, 2013
* = called active by the depositor; ? = inconclusive; · = no result given; [ ] = dose if it differs, or a comment. Calls come from the whole dose curve; as a rule, active = well fitted curve in the direction sought with a large enough effect; inconclusive = small, poorly fitted or top-dose-only effect, or another doubt; inactive = no such curve, though single readings can be large; an effect the other way counts as inactive or inconclusive. Potency is the fitted concentration of half-maximal effect.

SMILES	POLB inh	FEN1 inhibitor	Pol kappa inh	Pol eta inh	Pol iota inh	WRN helicase inh	TbPGK inh	others
CNC[C@H](O)c1cccc(O)c1	10.1%	3.6%	-8.6%[60.1 µM]	-5.5%	12.4%	·	·
CC1(C)Cc2c(sc3[nH]c(=S)n(Cc4ccco4)c(=O)c23)CO1	-11.4%	-15.4%	-5.9%[60.1 µM]	-6.1%	4.0%	-24.0%	·
CN(C(=O)Nc1cn(C)c(=O)c2ccccc12)c1ccccc1	26.8%	1.1%	-11.3%	1.1%	?	·	·
Cc1nn(-c2nc3ccccc3[nH]2)c(=O)c2ccccc12	0.6%	-8.6%	-0.5%	-9.2%	29.3%	-9.3%	2.91µM*
O=C(Nc1cccc(-c2nc3ccccc3s2)c1)c1cc(=O)c2ccccc2o1	?	15.1%	-11.9%	?	34.1%	-16.9%[11.6 µM]	·	POLI cherry-pick=?
CC(=O)c1c(C)oc2ccc(NS(=O)(=O)c3ccc(C)cc3)cc12	14.0%	15.0%	-6.9%	-17.8%	13.0%	-3.7%	·
Cc1ccc(NC(=O)CS(=O)CC(=O)Nc2ccc(N3CCOCC3)cc2)cc1Cl (centres undefined)	25.1µM*	?	?	?	17.8µM*	-34.9%	·	POLI cherry-pick=?
COC(=O)c1sc2nc(C)cc(C)c2c1N	1.2%	-16.8%	-1.9%	-8.4%	3.0%	-6.5%	·
CCOCCc1nn2c(=O)cc(COC(=O)c3ccc(NC(=O)c4ccc(F)cc4)cc3)nc2s1	-21.3%	5.7%	0.5%[60.1 µM]	-6.0%	-15.2%	·	·
COCCNC(=O)/C(C#N)=C/c1ccc(O)cc1	1.1%	19.8%	3.9%	-4.1%	20.5%	-8.6%	16.3µM*
CC(=O)c1ccccc1NC(=O)CSc1nnc2ccccn12	3.6%	·	·	·	·	·	·
CCOc1ccc(/C=N/NC(=O)c2[nH]ncc2Br)c(O)c1	23.1%	-19.9%	-1.1%	-7.5%	20.7%	-7.3%	18.3µM*
COc1ccc2nc(NC(=O)c3ccoc3C)sc2c1	-0.7%	-10.4%	-10.0%	5.3%	-9.7%[58.9 µM]	7.5%	10.3µM*
CC1Cn2c(C(=O)NCc3cccc(Br)c3)cc3cccc(c32)S1 (centres undefined)	1.5%	-15.0%	3.8%	-10.5%	6.8%	·	·
CCN1/C(=C2\SC(=S)N(Cc3ccccc3)C2=O)Sc2ccccc21	10.7%	-4.0%	-1.9%	-16.2%	?	-19.6%	·
O=C(N/N=C/c1ccc(Cl)c([N+](=O)[O-])c1)c1ccc2c(c1)OCCO2	·	?	-9.6%	?	-23.6%	?	·	POLI cherry-pick=75.2*
O=C(N/N=C\c1ccc(OC(=O)c2cccs2)cc1)c1ccc(Cl)cc1	3.16µM*	-34.5%	-7.4%	3.16µM*	?	-10.2%[11.6 µM]	·	POLI cherry-pick=?
CC(C)OCC(O)CN1CCN(CCN2C(=O)c3cccc4cccc(c34)C2=O)CC1 (centres undefined)	?	-23.1%	-21.7%	-14.4%	18.1%	19.1%	·
CN(C)c1ccc(C(=O)Nc2sc(Nc3ccccc3)nc2C(N)=O)cc1	?	10.9%	-3.0%[60.1 µM]	?	79.4µM*	·	·	POLI cherry-pick=?
CCOc1ccc(/C=C2\SC(=S)N(NS(=O)(=O)c3ccc(C)cc3)C2=O)cc1OC	-16.6%	-1.8%	-27.7%	?	-15.5%	-18.2%	·
C=CCn1c(=O)[nH]c2cc(C(=O)N3CCN(c4ccc(C(C)=O)cc4)CC3)ccc2c1=O	35.5µM*	-3.2%	?	?	?	?	·	POLI cherry-pick=47.4*
Cc1ccc2c(c1)Oc1ccc([N+](=O)[O-])cc1C(=O)N2	33.7%	-0.9%	-8.5%	4.1%	26.2%	9.3%	·
COc1ccccc1CCNC(=O)c1cc(-c2ccncc2)nc2ccc(Br)cc12	-13.9%	-20.1%	-26.4%	44.7µM*	42.2%	-1.9%[11.6 µM]	·	POLI cherry-pick=?
Cc1ccnc(NC(=O)c2ccc3c(c2)OCO3)c1	2.9%	-1.2%	-9.6%	-1.9%	140.2%	8.6%	20.6µM*
O=C(Nc1nc2ccccc2[nH]1)c1ccccc1F	19.3%	6.6%	3.1%	-16.6%	20.8%	-7.4%	8.19µM*
SMILES	POLB inh	FEN1 inhibitor	Pol kappa inh	Pol eta inh	Pol iota inh	WRN helicase inh	TbPGK inh	others
COc1ccc(C2Nc3cccc4cccc(c34)N2)cc1Br	-2.3%	-13.1%	-2.0%	-13.0%	61.8%	?	·
COc1ccc(/C=C(\C#N)C(=O)NCCc2ccccc2)cc1OCc1ccccc1	-2.8%	-6.7%	1.9%	-20.6%	10.2%	-3.1%	·
Cc1cccc(NC(=O)c2cc3c(=O)n4ccccc4nc3s2)c1	7.08µM*	?	1.5%	44.7µM*	?	?	·	POLI cherry-pick=67*
O=C(O)c1ccc(N/N=C/c2cc3c(cc2[N+](=O)[O-])OCO3)cc1	-12.5%	?	-13.7%	?	-4.7%	-12.5%[57.1 µM]	·
C/C=C\C=C/C(=O)Nc1cccc(C2=NOC3(C2)C[C@H](C(N)=O)N(C(=O)c2ccc(OC)cc2)C3)c1 (some centres undefined)	-1.3%	4.6%	?	20µM*	25.1µM*	-19.0%[11.6 µM]	·	POLI cherry-pick=?
COc1ccc(Cn2c(=O)[nH]c3cc(C(=O)NCCC(C)C)ccc3c2=O)cc1	15.4%	5.9%	-2.2%	-17.1%	25.7%	·	·
O=C(O)CCCNC(=O)/C=C/c1ccco1	2.82µM*	?	50.1µM*	3.98µM*	?	-29.6%	?
Cc1ccsc1C(=O)N/N=C/c1ccc2c(c1)OCO2	-12.0%	-0.6%	-6.6%	-10.1%	-6.7%	-12.0%	18.3µM*
Cc1ccc(-n2ncc(C(=O)NCc3ccco3)c2C2CCN(C(=O)OC(C)(C)C)CC2)cc1C	18.3%	-22.2%	-3.2%	-5.4%	-0.6%	·	·
CCCCNC(=O)CCCn1c(=O)c2ccccc2n(CC(=O)Nc2ccccc2OCC)c1=O	1.0%	-5.4%	-9.8%	-10.4%	5.1%	·	·
COC(=O)C1=C(C)NC(C)=C([N+](=O)[O-])[C@@H]1c1ccccc1C(F)(F)F	·	·	-11.0%[60.1 µM]	·	·	·	·
C/C(=N\NC(=O)c1ccccc1NC(=O)c1ccc(Cl)cc1)c1ccncc1	4.0%	-1.6%	-1.8%	-17.0%	50.5%	-0.7%	6.51µM*
CCc1ccc(NC(=O)Cn2nnc(C(=O)NCc3ccc(C)cc3)c2N)cc1	?	-2.4%	1.8%	-13.6%	-23.1%	·	·
Nc1[nH]nc2nc3ccccc3cc12	6.5%	-10.5%	-6.4%	-16.6%	26.7%	-4.0%	·
